Source: PubChem BioAssay (Tox21)
Records with an inconclusive call do not appear. Where a call stands in place of a potency, no number is given. The source made the active and inactive calls. Unless noted, calls come from the whole dose curve; as a rule, active = well fitted cell-killing curve with a large enough effect in the repeat runs; inconclusive = weak or mixed curves; inactive = no such curve, though single readings can be large or run the other way.

Tested on: not listed separately
Assay: qHTS assay to identify small molecule antagonists of the peroxisome proliferator-activated receptor delta (PPARd) signaling pathway - cell viability counter screen (AID 743213); note: nearly all actives have a fitted effect of over 50% in size; note: potency is the fitted concentration of half-maximal effect
Conditions: PPARd-bla HEK293H viability, CellTiter-Glo luminescence, 17 h; series mostly up to 62 µM
How it was run: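 In this counter screen, HEK293H cells carrying a UAS-beta-lactamase reporter are co-treated with test compounds and 300 nM L165041 (final) for 17 h at 37 C; cell viability is quantified by CellTiter-Glo luminescence.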

Row | Structure (SMILES) | Potency
1 | CC(C)c1ccc2c(C(C)C)cc(C(C)C)c(S(=O)(=O)O)c2c1 | inactive
2 | OCCC1CCCCN1 (configuration not stated) | inactive
3 | CC1(C)CCC(C)(C)c2cc(NC(=O)c3ccc(C(=O)O)cc3)ccc21 | inactive
4 | CC/C(=C\C(=N/O)C(N)=O)C(C)[N+](=O)[O-] (configuration not stated) | inactive
5 | CC(=O)N(O)CCCCCNC(=O)CCC(=O)N(O)CCCCCNC(=O)CCC(=O)N(O)CCCCCN | inactive
6 | Cl/C(=C\n1cncn1)c1ccc(Cl)cc1Cl | inactive
7 | CC(C)CC=O | inactive
8 | FC(F)(F)C(F)(F)C(F)(F)C(F)(F)C(F)(F)C(F)(F)CCI | inactive
9 | O=C(Cl)c1c(Cl)cccc1Cl | inactive
10 | CC(=O)CC(=O)c1ccccc1 | inactive
11 | C#CCOC(=O)[C@@H](C)Oc1ccc(Oc2ncc(Cl)cc2F)cc1 | inactive
12 | O=C(Nc1ccccc1)OCC(CN1CCCCC1)OC(=O)Nc1ccccc1 (configuration not stated) | 26.6 µM (active)
13 | CCOC(=O)C1=NN(c2ccccc2)C(=O)C1 | inactive
14 | CCCCCCOC(=O)CCC | inactive
15 | CN1CCN(C2=Nc3ccccc3Sc3ccc(Cl)cc32)CC1 | inactive
16 | CCN(CC)CCc1nc(-c2ccccc2)no1 | inactive
17 | COCCO | inactive
18 | O=C(O)Cc1sc(-c2ccccc2)nc1-c1ccc(Cl)cc1 | inactive
19 | CC(C)CCCCCCOC(=O)c1ccc(C(=O)OCCCCCCC(C)C)c(C(=O)OCCCCCCC(C)C)c1 | inactive
20 | Cc1ccc2c(ccc3ccccc32)c1 | inactive
21 | CCCCOC(=O)/C=C\C(=O)OCCCC | inactive
22 | CN(C)CCCNCCCN | inactive
23 | CC(=O)[C@@]1(O)CC[C@H]2[C@@H]3C[C@H](C)C4=CC(=O)CC[C@]4(C)[C@H]3CC[C@@]21C | inactive
24 | N#Cc1c(F)cccc1F | inactive

Biological target: Peroxisome proliferator-activated receptor delta (Homo sapiens) (UniProt Q03181)
Sequence (Q03181 whole entry, looked up): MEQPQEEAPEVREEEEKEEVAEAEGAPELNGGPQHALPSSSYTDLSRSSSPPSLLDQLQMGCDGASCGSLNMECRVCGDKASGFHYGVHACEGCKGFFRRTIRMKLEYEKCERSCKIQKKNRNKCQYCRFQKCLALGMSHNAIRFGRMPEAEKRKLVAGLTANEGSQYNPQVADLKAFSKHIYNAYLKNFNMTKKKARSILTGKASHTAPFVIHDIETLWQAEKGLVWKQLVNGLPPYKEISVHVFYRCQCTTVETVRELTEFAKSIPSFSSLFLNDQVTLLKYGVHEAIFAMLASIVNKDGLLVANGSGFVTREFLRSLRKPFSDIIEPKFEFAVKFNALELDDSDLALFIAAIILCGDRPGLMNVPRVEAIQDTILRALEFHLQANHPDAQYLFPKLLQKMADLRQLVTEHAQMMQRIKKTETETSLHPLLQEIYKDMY
Assay: qHTS assay to identify small molecule antagonists of the peroxisome proliferator-activated receptor delta (PPARd) signaling pathway (AID 743215; active = well fitted inhibition curve with a large enough effect in the signal ratio in the repeat runs, not every such curve was filed as active; the % refers to the signal ratio;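 note: cells stimulated with agonist L165041 at 300 nM final during compound exposure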)
Conditions: HEK293H PPARd-UAS-bla, beta-lactamase FRET ratio, antagonist, 17 h; series mostly up to 62 µM
How it was run: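 Plated HEK293H PPARd-bla cells rested 5 h at 37 C and 5% CO2. Compound, then agonist L165041 at 300 nM final, was added; 17 h at 37 C followed. Substrate loading, 2 h room temperature, fluorescence measured.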

Row | Structure (SMILES) | outcome
25 | Cc1cc(C)c(S(=O)(=O)O)cc1N=Nc1cc(S(=O)(=O)O)c2ccccc2c1O | inactive
26 | OCCC1CCCCN1 (configuration not stated) | inactive
27 | CC1(C)CCC(C)(C)c2cc(NC(=O)c3ccc(C(=O)O)cc3)ccc21 | inactive
28 | CC(=O)N(O)CCCCCNC(=O)CCC(=O)N(O)CCCCCNC(=O)CCC(=O)N(O)CCCCCN | inactive
29 | FC(F)(F)C(F)(F)C(F)(F)C(F)(F)C(F)(F)C(F)(F)CCI | inactive
30 | C#CCOC(=O)[C@@H](C)Oc1ccc(Oc2ncc(Cl)cc2F)cc1 | inactive
31 | CCCCCCOC(=O)CCC | inactive
32 | CN1CCN(C2=Nc3ccccc3Sc3ccc(Cl)cc32)CC1 | inactive
33 | O=C(O)Cc1sc(-c2ccccc2)nc1-c1ccc(Cl)cc1 | inactive
34 | CC(C)CCCCCCOC(=O)c1ccc(C(=O)OCCCCCCC(C)C)c(C(=O)OCCCCCCC(C)C)c1 | inactive
35 | CN(C)CCCNCCCN | inactive
36 | OC(CCN1CCCCC1)(c1ccccc1)C1CCCCC1 (configuration not stated) | inactive
37 | N#Cc1c(F)cccc1F | inactive
